High-throughput results deposited in PubChem BioAssay by National Center for Advancing Translational Sciences (NCATS).
Hits are enriched below; roughly 0.47% of the tested compounds scored in any of these assays.
UDG counter: Primary qHTS assay for inhibitors of Activation Induced Cytidine Deaminase (AID): UDG Counterscreen signal. Uracil-DNA glycosylase. FRET deamination/UDG coupled assay, UDG read, 4 h. AID 1347430, 2020. hit rate 0.14% among 91,000. Potency, µM (highest dose often 115 µM), for the others: at the highest dose activity change, negative = inhibition, most hits filed as inhibitors; also: nearly all actives have a fitted effect of over 65% in size
AID inh: Primary qHTS assay for inhibitors of Activation Induced Cytidine Deaminase (AID): AID signal; Potency, µM (series often up to 115 µM), usual class: inhibitors; hit rate 0.32% among 91,000; Single-stranded DNA cytosine deaminase (Homo sapiens), Q9GZX7; AID deamination FRET fluorescence, UDG-coupled, 4 h; also: nearly all actives have a fitted effect of over 25% in size
Target sequence (Q9GZX7 whole entry, looked up): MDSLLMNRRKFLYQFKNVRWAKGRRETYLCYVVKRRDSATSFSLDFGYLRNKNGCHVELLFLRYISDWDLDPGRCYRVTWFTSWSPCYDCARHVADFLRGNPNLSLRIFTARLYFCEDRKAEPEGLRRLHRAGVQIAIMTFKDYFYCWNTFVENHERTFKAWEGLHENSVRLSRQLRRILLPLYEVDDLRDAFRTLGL
* hit, by the source's call; i = inactive; ? = inconclusive. Calls follow the shape of the dose curve; as a rule, active = well fitted curve in the direction sought with a large enough effect; inconclusive = small, poorly fitted or top-dose-only effect, or another doubt; inactive = no such curve, though single readings can be large; an effect the other way counts as inactive or inconclusive. % is scaled to controls: 0 for no effect and ±100 for the full control effect; potency is read from the fitted curve at half-maximal effect.

SMILES	UDG counter	AID inh
NC(=O)C1CCN(C(=O)c2cn(Cc3ccccc3)c3ccccc23)CC1	-4.2%	i
Cc1c(C(c2ccc(O)cc2)c2c(O)c3ccccc3oc2=O)c(=O)n(-c2ccccc2)n1C (stereo not drawn)	4.3%	i
CC(=O)OC1CCC2(/C=N/O)[C@H]3CCC4(C)C(C5=CC(=O)OC5)CCC4(O)[C@@H]3CCC2(O)C1 (stereo partly drawn)	-5.7%	i
CC12CNCC(C)(CNC1)C2=O	50.1µM*	?
COc1ccc2c(c[n+](C)c3c4cc5c(cc4ccc23)OCO5)c1OC	-17.5%	39.8µM*
c1ccc(CCNC2CCCCCCC2)cc1	-2.5%	i
CCOc1ccccc1CN1CCN(c2ccccc2)CC1	-3.6%	i
COc1ccc(-n2c(/C=C\c3ccccc3F)nc3ccccc3c2=O)c(OC)c1	79.4µM*	?
Cc1ccc2c(CCN)c(C)[nH]c2c1C	7.5%	i
O=c1oc2ccccc2c(O)c1C(c1ccccc1)c1c(O)c2ccccc2oc1=O	13.5%	44.7µM*
COc1ccc(-n2c(/C=C/c3ccco3)nc3ccccc3c2=O)cc1	15.0%	i
CN1CC2(C)CNCC(C)(C1)C2O (stereo not drawn)	-0.8%	i
CN(N=O)c1cc(O)ccc1O	-19.3%	28.2µM*
COc1ccc(CCNCc2cccc(Br)c2)cc1	-10.7%	i
CNC(=O)NC(=O)CN1CCN(C(=O)Cc2cccc(OC)c2)CC1	1.2%	i
